The values below come from PubChem BioAssay (NCATS).

The structures appear in SMILES notation. Results filed as inconclusive are left out. The source made the active and inactive calls. Calls follow the shape of the dose curve; as a rule, active = well fitted cell-killing curve with a large enough effect; inconclusive = small, poorly fitted or top-dose-only effect; inactive = flat fitted curve, though single readings scatter.

Test [1] is described as follows: Cell Viability - LYMP2-013 (AID 970). Also: nearly all actives have a fitted effect of over 55% in size. The conditions noted are these: LYMP2-013 lymphoblastoid cells viability; series mostly up to 92.2 µM. In short, it runs like this: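 Human lymphoblastoid cells, 2500/well, were preincubated 5 hr at 37 C, then treated with compounds for 24 hr at 37 C in complete medium. Intracellular ATP was read by CellTiter-Glo luminescence; AC50 from Hill-equation fits of concentration-response data.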

A short description of test [2]: Cell Viability - LYMP2-015 (AID 971). Also: nearly all actives have a fitted effect of over 55% in size. The conditions noted are these: LYMP2-015 lymphoblastoid cell viability; series mostly up to 92.2 µM. In short, it runs like this: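 Human lymphoblastoid cells (2500/well) in complete medium were preincubated 5 hr at 37 C, then compound-treated 24 hr at 37 C. Intracellular ATP was read by CellTiter-Glo luminescence after 30 min at room temperature; AC50 came from Hill-equation concentration-response fits.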

Test [3] is described as follows: Cell Viability - LYMP2-017 (AID 972). Also: nearly all actives have a fitted effect of over 55% in size. The conditions noted are these: LYMP2-017 lymphoblastoid cell viability; series mostly up to 92.2 µM. Summed up: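 Human lymphoblastoid cells (2500/well) were seeded in complete medium, held 5 hr at 37 C, then exposed to compounds for 24 hr at 37 C. Intracellular ATP was read by CellTiter-Glo luminescence after 30 min at room temperature, with AC50 values from Hill-equation fits.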

A short description of test [4]: Cell Viability - LYMP2-019 (AID 973). Also: nearly all actives have a fitted effect of over 55% in size. The following applies: LYMP2-019 lymphoblastoid cell line viability; series mostly up to 92.2 µM. Summed up: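 Human lymphoblastoid cells were seeded at 2500 cells/well, preincubated 5 hr at 37 C, then exposed to compounds for 24 hr at 37 C in complete medium. Intracellular ATP was measured by CellTiter-Glo luminescence; AC50 from Hill fits.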

Test [5] in a line: Cell Viability - LYMP2-021 (AID 974). The conditions noted are these: LYMP2-021 lymphoblastoid cells viability; series mostly up to 92.2 µM. Summed up:
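Human lymphoblastoid cells (2500/well) were preincubated 5 hr at 37 C, then exposed to compounds for 24 hr at 37 C in complete medium. Intracellular ATP was read by CellTiter-Glo luminescence; AC50 came from Hill-equation fits of concentration-response data.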

Test [6] can be described thus: Cell Viability - LYMP2-023 (AID 975). Also: nearly all actives have a fitted effect of over 55% in size. The following applies: LYMP2-023 lymphoblastoid cell viability; series mostly up to 92.2 µM. Summed up:
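Human lymphoblastoid cells (2500/well) were preincubated 5 hr at 37 C, then exposed to compounds for 24 hr at 37 C in complete medium. Cellular ATP was read by CellTiter-Glo luminescence, and AC50 came from Hill-equation fits.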

A short description of test [7]: Cell Viability - LYMP2-025 (AID 976). The conditions noted are these: LYMP2-025 lymphoblastoid cell viability; series mostly up to 92.2 µM. In short, it runs like this: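 Human lymphoblastoid LYMP2-025 cells (2500/well) were pre-incubated 5 hr at 37 C, then treated with compounds for 24 hr at 37 C in complete medium. Viability was read as intracellular ATP by CellTiter-Glo luminescence; AC50 from Hill fits.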

A short description of test [8]: Cell Viability - LYMP2-002 (AID 977). The following applies: LYMP2-002 lymphoblastoid cell viability, qHTS; series mostly up to 92.2 µM. In short, it runs like this:
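Luminescent ATP readout (CellTiter-Glo, 30 min room temperature) after 24 h compound exposure at 37 C of a human lymphoblastoid line, 2500 cells/well. AC50 values derived by standard Hill fitting of qHTS concentration-response data.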
Background: qHTS replaces the single test concentration by a dilution series.

Test [9] is described as follows: Cell Viability - LYMP2-006 (AID 978). Also: nearly all actives have a fitted effect of over 60% in size. The conditions noted are these: LYMP2-006 lymphoblastoid cell viability, qHTS; series mostly up to 92.2 µM. Summed up:
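Concentration-dependent loss of intracellular ATP in a human lymphoblastoid line after 24 hr treatment at 37 C was measured by CellTiter-Glo luminescence, with AC50 values obtained from standard Hill-equation modelling.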

The nature of test [10]: Cell Viability - LYMP2-007 (AID 979).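 Also: cells exposed to compound for 24 h before reading; nearly all actives have a fitted effect of over 60% in size.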 The conditions noted are these: LYMP2-007 lymphoblastoid cell viability; series mostly up to 92.2 µM. In short, it runs like this: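 Human lymphoblastoid cells (2500/well) were plated in complete medium, incubated 5 hr at 37 C, then exposed to compounds for 24 hr at 37 C. Intracellular ATP was read by CellTiter-Glo luminescence after 30 min at room temperature; AC50 from Hill fits.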
Potency is read from the fitted curve at half-maximal effect.

On to `Cc1ccc(O)cc1`, for which the Potency entry in test [1], in [2], in test [3], in test [4], in [5] and in test [6] was “inactive” each time. Besides, the Potency entry in test [7], in test [8], in test [9] and in test [10] was “inactive” throughout.

As to `CCCCCCCCCCCCCCCC[n+]1ccccc1`, the Potency in test [1] is 25.1 µM (active); in test [2], 15.8 µM (active); in [3], 25.1 µM (active); in test [4] it was 20 µM (active); in [5] it was 25.1 µM (active); in test [6] it was 39.8 µM (active). For the same compound, the Potency in [7] is 39.8 µM (active); in test [8], 15.8 µM (active); in test [9], 12.6 µM (active); in test [10], 12.6 µM (active).

Turning to `O=C(NO)c1ccccc1`, the Potency entry in [1], in test [2], in [3], in test [4], in test [5] and in test [6] was “inactive” throughout. Also, the Potency result in test [7], in test [8], in [9] and in test [10] was “inactive” throughout.

`CCCC(=O)c1cc(O)c(O)cc1O`: the Potency entry in [1], in [2], in test [4], in test [5], in [6] and in test [7] was “inactive” throughout. Besides, the Potency entry in test [8] and in test [9] was “inactive” each time.

Turning to `O=C(Oc1ccccc1)c1ccccc1O`, the Potency result in test [1], in test [2], in test [3], in [4], in test [5] and in test [6] was “inactive” in each case. The Potency result in test [7], in test [8], in [9] and in test [10] was “inactive” in each case.

Turning to `CC(=O)OC/C=C(C)/C=C/C=C(C)/C=C/C1=C(C)CCCC1(C)C`, the Potency in test [2] and in test [3] was 50.1 µM (active) each time. Further, the Potency entry in test [7] is “inactive”.

As to `Cc1cc(C(C)(C)C)c(O)c(C(C)(C)C)c1`, the Potency result in [1], in test [2], in test [3], in [4], in [5] and in test [6] was “inactive” in each case. In addition, the Potency result in test [7], in [8], in [9] and in [10] was “inactive” throughout.

Consider `COc1cc(C=O)ccc1O`, for which the Potency entry in test [1], in [2], in test [3], in test [4], in test [5] and in test [6] was “inactive” in each case. Further, the Potency entry in [7], in test [8], in [9] and in test [10] was “inactive” in each case.

For `C1=CC2C3C=CC(C3)C2C1` (configuration not stated), the Potency result in [1], in test [2], in test [3], in [4], in [5] and in test [6] was “inactive” each time. The Potency result in [7], in test [8], in [9] and in [10] was “inactive” each time.

For `Nc1cccc2c(N)cccc12`, the Potency entry in [1], in [2], in test [3], in [4], in test [5] and in test [6] was “inactive” in each case. For the same compound, the Potency result in test [7], in [8], in [9] and in test [10] was “inactive” throughout.

For the compound `CC(C)(C)c1ccc(O)c(O)c1`, the Potency in test [1] was 39.8 µM (active); in test [2] it was 31.6 µM (active); in test [3] it was 39.8 µM (active); in test [4] it was 39.8 µM (active); in test [5] it was 31.6 µM (active); in test [9], 50.1 µM (active). The Potency in test [10] is 39.8 µM (active).

On to `Nc1ccc(O)cc1`, for which the Potency in [1] is 50.1 µM (active); in [2] it was 31.6 µM (active); in test [3], 39.8 µM (active); in test [4], 39.8 µM (active); in test [5] it was 31.6 µM (active); in test [6] it was 50.1 µM (active). The Potency in test [8] was 39.8 µM (active); in test [9], 50.1 µM (active); in test [10], 31.6 µM (active).

As to `CC(C)(c1ccc(O)cc1)c1ccc(O)cc1`, the Potency result in test [1], in [2], in test [3], in test [4], in test [5] and in test [6] was “inactive” throughout. Also, the Potency entry in test [7], in [8], in test [9] and in test [10] was “inactive” throughout.

As to `CCCCC(CC)COC(=O)c1ccccc1C(=O)O` (configuration not stated), the Potency entry in test [1], in [2], in test [3], in test [4], in test [5] and in [6] was “inactive” each time. Besides, the Potency entry in test [7], in test [8], in test [9] and in test [10] was “inactive” in each case.

`Oc1ccccc1`: the Potency result in [1], in test [2], in [3], in [4], in test [5] and in [6] was “inactive” in each case. Also, the Potency result in test [7], in test [8], in test [9] and in test [10] was “inactive” in each case.

For the compound `OCc1c[nH]c2ccccc12`, the Potency result in test [1], in test [2], in [3], in test [4], in [5] and in test [6] was “inactive” throughout. Besides, the Potency result in [7], in test [8], in test [9] and in test [10] was “inactive” each time.

On to `Brc1ccccc1-c1ccccc1`, for which the Potency entry in test [1], in test [2], in [3], in test [4], in test [5] and in test [6] was “inactive” each time. The Potency entry in [7], in test [8], in test [9] and in test [10] was “inactive” each time.

As to `Nc1c2ccccc2nc2ccccc12`, the Potency in test [1] is 12.6 µM (active); in test [2], 10 µM (active); in test [3], 15.8 µM (active); in [4], 10 µM (active); in test [5] it was 12.6 µM (active); in [6] it was 12.6 µM (active). Also, the Potency in test [7] was 12.6 µM (active); in [8] it was 7.94 µM (active); in test [9] it was 20 µM (active); in test [10], 15.8 µM (active).

As to `O=C(c1ccccc1)c1ccccc1`, the Potency entry in [1], in test [2], in [3], in [4], in test [5] and in test [6] was “inactive” each time. For the same compound, the Potency result in [7], in test [8], in test [9] and in [10] was “inactive” each time.

`CC(C)C(C)(C)C(C)(C)C(C)(C)S`: the Potency entry in [1], in test [2], in [3], in test [4], in test [5] and in test [6] was “inactive” each time. For the same compound, the Potency result in [7], in [8], in test [9] and in test [10] was “inactive” in each case.

`c1ccc2occc2c1`: the Potency result in test [1], in [2], in [3], in [4], in test [5] and in [6] was “inactive” each time. In addition, the Potency entry in [7], in test [8], in test [9] and in test [10] was “inactive” each time.
